This note sets out measurements from PubChem BioAssay AID720567 (Broad Institute, 2013).

Each structure is given as a SMILES string. Entries with a potency or affinity are not part of this list. Activity calls are given as the source filed them. The rule behind the calls is not given here.

This assay in a line: toxicity toward HEK293 cells – cell-based, dry powder samples, cytotoxicity control, dose response (AID 720567). The note with it: plate reader; series mostly up to 15 µM.
For the molecule `c1ccc(CSc2nnc(-c3ccccc3)o2)cc1`, the molecule was classed as inactive.
Then `COc1ccc(CSc2nnc(-c3ccccc3)o2)cc1`, with “inactive”; and `CC(=O)N[C@H]1[C@@H](O[C@@H]2OC(C[C@@H](O)C3O[C@@H](n4ccc(=O)[nH]c4=O)[C@H](O)[C@@H]3O)[C@H](O)[C@H](O)[C@H]2NC(=O)/C=C/CCCCCCCCCCC(C)C)O[C@H](CO)[C@@H](O)[C@@H]1O` (stereo partly drawn), with “inactive”.
